Results from PubChem BioAssay AID1745853 (National Center for Advancing Translational Sciences (NCATS), 2022).
The whole screen tested about 25,000 compounds, of which about 970 (3.9%) were called active. About 8% were inconclusive and are not listed. No rule for the calls is given here. What follows is part of a selection rich in actives, with near analogues and random picks from the rest.

Columns and labels:
Assay in all cases: Primary Screen for Target Class Profiling of Small Molecule Inhibitors of Methyltransferases
[1] = molecular target: Catechol O-methyltransferase (Homo sapiens) (UniProt P21964); settings: purified enzyme, MTase-Glo SAH luminescence; activity change, negative = inhibition: at 40 µM, stronger effect = lower value; outcome: 40 uM
Method in brief: (§1)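 Each enzyme was reacted with SAM and its substrate, with compounds tested once at 40 uM; SAH formed was read by MTase-Glo luminescence.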

[2] = molecular target: Glycine N-methyltransferase (Homo sapiens) (UniProt Q14749); settings: purified enzyme, MTase-Glo SAH luminescence; measured here: GNMT inhibition; at 40 µM; stronger effect = lower value
Method in brief: as §1

[3] = molecular target: Guanidinoacetate N-methyltransferase (Homo sapiens) (UniProt Q14353); settings: purified enzyme, MTase-Glo SAH luminescence; measured here: GAMT inhibition; at 40 µM; stronger effect = lower value
Method in brief: as §1

[4] = molecular target: Histamine N-methyltransferase (Homo sapiens) (UniProt P50135); settings: purified enzyme, MTase-Glo SAH luminescence; measured here: HNMT inhibition; at 40 µM; stronger effect = lower value
Method in brief: as §1

[5] = molecular target: Nicotinamide N-methyltransferase (Homo sapiens) (UniProt P40261); settings: purified enzyme, MTase-Glo SAH luminescence; measured here: NNMT inhibition; at 40 µM; stronger effect = lower value
Method in brief: as §1

[6] = molecular target: Phenylethanolamine N-methyltransferase (Homo sapiens) (UniProt P11086); settings: purified enzyme, MTase-Glo SAH luminescence; measured here: PNMT inhibition; at 40 µM; stronger effect = lower value
Method in brief: as §1
% is scaled to controls: 0 for no effect and ±100 for the full control effect.

Sequence of Nicotinamide N-methyltransferase (Homo sapiens) (P40261 whole entry, looked up): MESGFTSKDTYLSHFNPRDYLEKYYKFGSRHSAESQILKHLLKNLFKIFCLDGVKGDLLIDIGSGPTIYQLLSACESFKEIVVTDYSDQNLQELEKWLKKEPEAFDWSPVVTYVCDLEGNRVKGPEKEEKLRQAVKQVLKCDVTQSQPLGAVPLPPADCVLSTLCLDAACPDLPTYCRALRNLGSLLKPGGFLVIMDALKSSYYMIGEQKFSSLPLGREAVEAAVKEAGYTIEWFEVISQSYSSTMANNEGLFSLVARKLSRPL
Sequence of Catechol O-methyltransferase (Homo sapiens) (P21964 whole entry, looked up): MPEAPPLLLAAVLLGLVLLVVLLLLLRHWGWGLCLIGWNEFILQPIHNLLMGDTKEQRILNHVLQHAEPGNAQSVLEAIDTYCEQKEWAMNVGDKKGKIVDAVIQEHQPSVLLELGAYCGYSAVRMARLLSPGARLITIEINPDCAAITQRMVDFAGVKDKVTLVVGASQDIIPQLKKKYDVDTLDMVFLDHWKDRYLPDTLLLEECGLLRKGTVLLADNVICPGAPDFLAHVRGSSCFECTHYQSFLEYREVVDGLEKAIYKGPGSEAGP
Sequence of Phenylethanolamine N-methyltransferase (Homo sapiens) (P11086 whole entry, looked up): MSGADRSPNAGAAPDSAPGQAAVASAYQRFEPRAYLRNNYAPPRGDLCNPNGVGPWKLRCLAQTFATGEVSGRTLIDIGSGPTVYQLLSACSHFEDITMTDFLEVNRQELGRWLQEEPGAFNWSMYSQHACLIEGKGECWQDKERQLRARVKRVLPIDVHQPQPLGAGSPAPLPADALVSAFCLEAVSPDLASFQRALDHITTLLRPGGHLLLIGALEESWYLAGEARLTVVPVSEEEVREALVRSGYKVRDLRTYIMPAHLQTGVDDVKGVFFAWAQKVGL
Sequence of Histamine N-methyltransferase (Homo sapiens) (P50135 whole entry, looked up): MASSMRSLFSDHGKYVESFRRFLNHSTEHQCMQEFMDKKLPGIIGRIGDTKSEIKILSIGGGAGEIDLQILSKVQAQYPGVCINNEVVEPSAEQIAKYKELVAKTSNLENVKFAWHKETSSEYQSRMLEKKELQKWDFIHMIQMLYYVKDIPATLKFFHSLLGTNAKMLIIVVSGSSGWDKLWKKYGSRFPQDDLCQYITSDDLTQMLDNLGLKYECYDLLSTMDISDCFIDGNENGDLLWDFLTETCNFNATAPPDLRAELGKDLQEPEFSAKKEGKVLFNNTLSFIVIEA
Sequence of Glycine N-methyltransferase (Homo sapiens) (Q14749 whole entry, looked up): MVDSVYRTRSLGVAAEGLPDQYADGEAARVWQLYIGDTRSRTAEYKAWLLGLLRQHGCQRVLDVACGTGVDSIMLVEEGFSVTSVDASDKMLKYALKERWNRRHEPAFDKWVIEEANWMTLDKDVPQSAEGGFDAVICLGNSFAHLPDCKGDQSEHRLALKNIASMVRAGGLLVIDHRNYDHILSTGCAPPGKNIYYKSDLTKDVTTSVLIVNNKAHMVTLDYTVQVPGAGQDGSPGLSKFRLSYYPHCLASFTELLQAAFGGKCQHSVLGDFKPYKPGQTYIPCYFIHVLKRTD

SMILES | activity change, negative = inhibition [1] | activity change, negative = inhibition [2] | activity change, negative = inhibition [3] | activity change, negative = inhibition [4] | activity change, negative = inhibition [5] | activity change, negative = inhibition [6] | outcome [1]
Cc1c(NC(=O)c2cc(C(N)=O)nc3cc(F)ccc23)c(C(F)(F)F)nn1Cc1ccc(C#N)cc1 | -4.71% (inactive) | -5.91% | -2.28% | 3.43% | -13.8% | 1.39% | 
CCOC(=O)c1cc(Nc2ccc(C(C)=O)cc2)c2cc(Cl)ccc2n1 | -3.11% (inactive) | -4.22% | 6.82% | 0.863% | 6.54% | -3.31% | 
Cn1c(=O)n(C)c2cc(Nc3nc4ccccc4nc3NS(=O)(=O)c3ccc(Cl)cc3)ccc21 | 3.8% (inactive) | 7.68% | -3.35% | -4.47% | 0.13% | -6.48% | 
CN1CCCC1Cc1c[nH]c2ccc(CCS(=O)(=O)c3ccccc3)cc12 (stereo not given) |  | -2.16% |  | -89.9% |  |  | active
NS(=O)(=O)c1ccc(F)c(C(=O)NCc2noc(-c3ccco3)n2)c1 | -11.2% (inactive) | -7.86% | -7.24% | -3.67% | -12% | -1.94% | 
Cc1cc(C)c(S(=O)(=O)NCCc2nc(-c3ccc(Cl)cc3)n[nH]2)cc1C | -7.11% (inactive) | 0.532% | 3.01% | -1.1% | -4.42% | -1.52% | 
Cc1ccc(N2C(=O)c3cc(-c4ccco4)nn3CC2(C)C(=O)NC2CCCCC2)cc1Cl (stereo not given) | -4.47% (inactive) | -10.8% | 2.7% | -6.61% | -7.94% | -7.34% | 
Cc1ccc(NC(=O)Cn2nc3n(C(C)C)c(=O)c4ccc(C(=O)NC5CCCCC5)cc4n3c2=O)cc1 | 2.74% (inactive) | 4.18% | 4.48% | 8.87% | 1.86% | 2.8% | 
CCCn1c(=O)c2cc(Cl)ccc2n2c(SCC(=O)Nc3ccc(Cl)cc3)nnc12 | -0.206% (inactive) | -6.08% | 4.35% | 1.24% | -3.29% | 1.76% | 
Cc1ccc(Cn2c(=O)c3ccccc3n3c(CCC(=O)NCc4ccc5c(c4)OCO5)nnc23)cc1 | -5.97% (inactive) | -13.5% | 2.22% | -2.65% | -2.38% | -7.16% | 
CCC(CC)C(=O)NC[C@H]1O[C@@H](CC(=O)N2CCC(C)CC2)[C@H](O)[C@@H]1O | 0.159% (inactive) | -5.41% | -3.2% | 0.02% | -4.29% | -0.431% | 
O=C(CCn1ccc2cc(S(=O)(=O)N3CCCC3)ccc21)NCc1cccc(Cl)c1 | -5.13% (inactive) | -5.66% | 0% | -0.957% | -15.3% | -7.6% | 
Cc1cc(Nc2cc(N3CCN(C)CC3)nc(Sc3ccc(NC(=O)C4CC4)cc3)n2)n[nH]1 | -3.15% (active) | -71.8% | 5.06% | -13.3% | -11.1% | -0.531% | 
CC1=C(C(=O)O)/C(=C/CO[C@@H]2O[C@H](COC(=O)/C=C/c3ccc(O)cc3)[C@@H](O)[C@H](O)[C@H]2O)C(O)C1 (stereo not given in full) | -20.2% (inactive) | 4.68% | 4.63% | 9.32% | -5.67% | 0.561% | 
CC1(C)CC[C@]2(C(=O)O[C@@H]3O[C@H](CO)[C@@H](O)[C@H](O)[C@H]3O)CC[C@]3(C)C(=CCC4[C@@]5(C)CC[C@H](O[C@@H]6O[C@H](C(=O)O)[C@@H](O)[C@H](O)[C@H]6OC6OC(CO)C(O)C(O)C6O)C(C)(C)C5CC[C@]43C)[C@@H]2C1 (stereo not given in full) | -21.1% (inactive) | 2.46% | 8.94% | 8.45% | -9.17% | 7.25% | 
CCCS(=O)(=O)N1CCCC(Cc2noc(-c3cnccn3)n2)C1 (stereo not given) | -2.88% (inactive) | -4% | -4.91% | -0.21% | -5.94% | -4.02% | 
CCCN1C(=O)c2cc3sccc3n2CC1(C)C(=O)NC1CCC(C)CC1 (stereo not given) | 0.545% (inactive) | 0.536% | 4.2% | -0.49% | 0.936% | -2.48% | 

SMILES | activity change, negative = inhibition [1] | activity change, negative = inhibition [2] | activity change, negative = inhibition [3] | activity change, negative = inhibition [4] | activity change, negative = inhibition [5] | activity change, negative = inhibition [6] | outcome [1]
CCOc1ccc(NC(=O)N2Cc3c(sc4c3CCCC4)-n3cccc3C2c2ccc(C)cc2)cc1 (stereo not given) | -4.77% (inactive) | -7.14% | -5.05% | -0.466% | -12.8% | -3.68% | 
CCC[C@H]1CN(C(=O)c2ccc3c(c2)NC(=O)CN3)C[C@@H]1N | -3.16% (inactive) | -3.38% | -8.81% | -2.88% | -6.82% | -2.87% | 
O=C(Nc1ccccc1Cl)N1CCn2cccc2C1Cc1ccccc1 (stereo not given) | 8.91% (inactive) | -4.49% | 0% | 0.539% | -1.29% | 1% | 
CCC(C)N1Cc2cc(NC(=O)c3ccc([N+](=O)[O-])cc3)ccc2OCC1=O (stereo not given) | -3.17% (inactive) | -7.2% | -10.5% | -3.63% | -19.6% | -7.68% | 
FC(F)(F)c1cccc(C2=NOC3(CCCN(CC4CCCCC4)C3)C2)c1 (stereo not given) | -1.26% (inactive) | -2.05% | 2.98% | 1.38% | -6.62% | 6.26% | 
CCCN1C(=O)c2cc(C(=O)NCc3cc(Br)ccc3OC)nn2CC1(C)C(=O)NC1CCCC1 (stereo not given) | -2.6% (inactive) | -4.66% | -1.16% | -1.31% | -2.91% | -4.59% | 
CC(C)CCNC(=O)c1ccc2c(=O)nc3c(-c4ccc(Cl)cc4)n[nH]n3c2c1 | -1.51% (inactive) | -1.88% | 4.17% | -4.65% | 0.687% | -0.404% | 
COc1ccc(-c2nc3ccncc3[nH]2)cc1 | -149% (active) | -99.2% | -103% | -91.6% | -110% | -145% | 
Cc1cnc(-c2ccccc2)n1CCNC(=O)CCC1CCCC1 | -2.65% (inactive) | -4.13% | -6.61% | -3.82% | -12.7% | -3.43% | 
O=C(c1coc(CN2CCN(C/C=C/c3ccccc3)CC2)n1)N1CCC[C@H]1CO | 1.4% (inactive) | -0.744% | 2.52% | 0.892% | -2.33% | 15.6% | 
CC(C)NC(=O)c1ccccc1OCC1CCCN(Cc2cccnc2)C1 (stereo not given) | -0.392% (inactive) | -1.68% | -10.2% | -2.4% | -8.48% | -0.898% | 
COC(=O)C(C)C1CCC2(C)C(=O)C=CC(C)(O)C2C1O (stereo not given) | -21.2% (inactive) | 0.317% | 3.5% | 4.59% | -8.83% | 5.47% | 
CC1CCC(Nc2nc3c(-c4cccc(F)c4)nnn3c3ccccc23)CC1 (stereo not given) | -4.07% (inactive) | 0.278% | 0% | -0.849% | -6.58% | -5.44% | 
Cc1cc(C(=O)N2CCCCCC2CN2CCC(C)CC2)nn1C (stereo not given) | -10.6% (inactive) | 0.743% | 0.856% | 0.525% | -2.25% | -1.05% | 
CCCCOc1ccc(CNC(=O)c2cc3n(n2)CC(C)(C(=O)NCc2ccccc2)N(C)C3=O)cc1 (stereo not given) | 6.54% (inactive) | 8.47% | 0.793% | 9.19% | 11.5% | 7.21% | 
CCOc1ccc(CN2C(=O)c3cc(C(C)(C)C)nn3CC2(C)C(=O)NC2CCCCCC2)cc1 (stereo not given) | -0.389% (inactive) | -3.62% | 4.61% | -1.08% | -2.24% | -3.09% | 
